# Measurements: PubChem BioAssay
# Values joined by “and” are separate entries in the source; they are usually repeats but may differ in a detail not shown here. Equal entries are not always repeated. Active and inactive are the calls of the source. Cut-off read from the data, not from the text of the source, unless noted: active = parasite load remaining mostly below about 12% (no sharp cut-off); inactive = mostly above about 10%.
# What was measured:
# [1] = suppressors of polyQ aggregation in yeast, 75Q-TubU reporter (AID 1593); conditions: Yeast 75Q polyglutamine aggregation reporter
# [2] = inhibitors of mitochondrial cytochrome c release, biochemical, purified mitochondria (AID 1603); conditions: stronger effect = lower value;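 note: mouse liver mitochondria challenged with calcium chloride; signal normalized to the plate average as 100%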
# [3] = inhibitors of polyQ protein aggregation (AID 1604); conditions: polyglutamine-induced protein aggregation inhibition assay; stronger effect = higher value; tested at 2.5 µM
# [4] = stimulators of nuclear beta-catenin in C2C12, primary screen, imaging, WNT3A-conditioned medium, mouse C2C12, NPC library (AID 1117326; in the data active = nuclear beta-catenin stimulation mostly above about 4.2%, no sharp cut-off; inactive = mostly below about 10%); conditions: stronger effect = higher value
# [5] = stimulators of insulin release from INS-1E, primary screen, cell-based, 5 mM glucose, NPC library (AID 1117329;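 active = compound raises insulin release from rat beta cells at 5 mM glucose, no numeric limit stated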); conditions: rat INS-1E insulin secretion, at 10 µM, stronger effect = higher value
# [6] = growth inhibition of GSK3B-pretreated HCT116 cells – cell-based, CellTiter-Glo, 0.2 to 20 µM (AID 1117336;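 active = compounds lowering colon cancer cell viability after pretreatment blocking the GSK3B kinase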); conditions: HCT116 viability after GSK3B inhibitor, at 20 µM, stronger effect = higher value
# [7] = inhibition of endothelial tube formation, primary screen, imaging, VEGF stimulated, CD31 staining, tube area, NPC library (AID 1117340;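 active = compound that reduces growth-factor-driven endothelial tube area in a mixed cell culture, no cutoff stated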); conditions: VEGF-stimulated ADSC/ECFC co-culture, at 10 µM, stronger effect = higher value
# [8] = glucagon-like peptide 1 release enhancers, primary assay, NCI-H716 cell line, NPC library (AID 1117341;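 active = compound raises GLP1 secretion from the human gut endocrine cells, with no numeric limit stated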); conditions: NCI-H716 cells, at 10 µM, stronger effect = higher value
# [9] = HCT116 colon cancer cell growth inhibition, primary screen, CellTiter-Glo luminescence, NPC library (AID 1117342;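 active = compounds that lower survival of HCT116 colon cancer cells in the luminescence readout, no numeric limit stated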); conditions: at 20 µM (top of the series)
# [10] = CellTiter-Glo luminescent readout of SW480 viability loss, NPC library primary (AID 1117343;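 active = compounds that lower viability of the colon cancer cells in the luminescence readout, with no numeric limit stated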); conditions: CellTiter-Glo luminescence; at 20 µM (top of the series)
# [11] = decreased DLD-1 cellular survival, CellTiter-Glo luminescent readout, NPC compound collection, primary HTS (AID 1117346;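 active = compounds that lower survival of DLD-1 colon cancer cells in the luminescence readout, no cutoff given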); conditions: DLD-1 viability, CellTiter-Glo luminescence; at 20 µM (top of the series)
# [12] = biological target: 6-phosphogluconate dehydrogenase, decarboxylating (Homo sapiens) (UniProt P52209); assay: 6PGD enzyme inhibitors, primary screen, biochemical, human, recombinant enzyme, NADPH absorbance (AID 1159550;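 active = at least 20% inhibition of 6-phosphogluconate dehydrogenase activity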); conditions: recombinant 6PGD, NADPH absorbance 341 nm; at 10 µM; stronger effect = higher value
# [13] = differential killing of epithelial or mesenchymal cells, primary screen, imaging, PC-3E GFP, TEM4-18 mCherry, co-culture (AID 1345086;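 active = compounds killing one labelled cell type while sparing the other, by normalised counts and ratio limits, not self-fluorescent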;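 for all read-outs here: cells exposed to compound for 72 h before imaging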;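 for red/green cell ratio (normalised): normalised mesenchymal count divided by normalised epithelial count so high means epithelial killing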); conditions: imaging cell counts, at 1 µM; for red/green cell ratio (normalised): actives lie on both sides
# [14] = test system: Aerobactin synthetase IucA (Klebsiella pneumoniae hvKP1); assay: Biochemical IucA enzyme inhibition primary screen of the Spectrum library (AID 1346200; call rule not given here;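 note: 100% = wells without compound and 0% = wells lacking enzyme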); conditions: malachite green pyrophosphate, A620, at 8 µM, stronger effect = lower value
# [15] = sensitizers of A549 cells to miR-34 induction, primary screen, imaging, A549 dox-inducible miR-34, nuclei and caspase counts (AID 1347080;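 active = compounds whose cell count with miR-34 switched on is under 0.7 times the count with it off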); conditions: A549 miR-34 inducible, Hoechst nuclei count, 48 h
# [16] = biological target: Mitogen-activated protein kinase 7 (Homo sapiens) (UniProt Q13164); assay: ERK5 transactivation activators in reporter cells, primary screen, cell-based, HTS (AID 1508626;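 active = luciferase signal above three times the same-plate solvent-only control wells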;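 note: luciferase driven by Gal4-ERK5 fusion binding five Gal4 sites before minimal TATA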); conditions: HeLa Gal4-ERK5 transactivation, 18 h, at 5 µM, stronger effect = higher value
# [17] = viability rescue of complex I mutant cybrids, primary screen, cell-based, galactose medium, ATP luminescence (AID 1645843;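 active = z-score of at least 1.8 in each of two replicates, scored against plate mean and spread of sample wells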;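 note: positive z means more ATP and so rescue of galactose-driven cybrid death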); conditions: complex I mutant cybrid cells, 72 h, stronger effect = higher value
# [18] = survival rescue of mitochondrial mutant cells in low glucose, primary screen, MELAS cybrids, Rieske KO mouse fibroblasts, CellTiter-Glo (AID 1508586;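 active = mean z-score across replicates of 1.96 or higher in either the MELAS or the Rieske mutant cell line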;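 note: z relative to plate mean and SD of compound and empty wells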)
# [19] = biological target: NAD(+) hydrolase SARM1 (Homo sapiens) (UniProt Q6SZW1); assay: SARM1 TIR NADase inhibitors, cell lysate, NAD-Glo luminescence (AID 1508614;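 active = compound whose remaining NAD level is above about 45 nM, limit read from the data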;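 note: higher remaining NAD means stronger inhibition of SARM1 NADase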); conditions: SAM-TIR HEK293T lysate NADase, at 1 µM, stronger effect = higher value
# [20] = liver-stage malaria parasite growth inhibition, primary screen, cell-based, HepG2, luciferase luminescence, HepG2 viability (AID 624349);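 note: 100% = mean of DMSO negative control wells on the same plate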; conditions: P. berghei liver stage in HepG2, luciferase luminescence, concentration not given here; parasite load remaining: stronger effect = lower value; viability: measured here: HepG2 viability without parasites
# [21] = measured here: epithelial PC-3E GFP cell survival
# [22] = measured here: mesenchymal TEM4-18 mCherry cell survival
# [23] = measured here: relative caspase fold change +Dox/-Dox
# [24] = measured here: total cells with miR-34 induction, stronger effect = lower value
# [25] = measured here: total cells without miR-34 induction
# [26] = MELAS cybrid survival, CellTiter-Glo 48 h, stronger effect = higher value
# [27] = Rieske KO mouse fibroblast survival, CellTiter-Glo 72 h
# 6-phosphogluconate dehydrogenase, decarboxylating (Homo sapiens), sequence (P52209 whole entry, looked up): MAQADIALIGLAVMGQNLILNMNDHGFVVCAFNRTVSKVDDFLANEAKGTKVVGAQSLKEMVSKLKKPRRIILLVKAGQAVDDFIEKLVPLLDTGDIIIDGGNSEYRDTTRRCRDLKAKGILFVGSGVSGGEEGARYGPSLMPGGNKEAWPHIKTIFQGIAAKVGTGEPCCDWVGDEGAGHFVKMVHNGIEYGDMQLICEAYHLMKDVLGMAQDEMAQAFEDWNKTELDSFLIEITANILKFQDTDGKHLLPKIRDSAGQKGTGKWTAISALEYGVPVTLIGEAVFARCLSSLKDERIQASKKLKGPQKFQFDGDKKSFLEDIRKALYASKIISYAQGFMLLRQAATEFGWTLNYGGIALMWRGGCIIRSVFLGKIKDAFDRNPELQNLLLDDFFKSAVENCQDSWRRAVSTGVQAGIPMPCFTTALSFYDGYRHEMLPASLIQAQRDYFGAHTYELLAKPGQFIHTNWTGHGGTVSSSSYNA
# NAD(+) hydrolase SARM1 (Homo sapiens), sequence (Q6SZW1 whole entry, looked up): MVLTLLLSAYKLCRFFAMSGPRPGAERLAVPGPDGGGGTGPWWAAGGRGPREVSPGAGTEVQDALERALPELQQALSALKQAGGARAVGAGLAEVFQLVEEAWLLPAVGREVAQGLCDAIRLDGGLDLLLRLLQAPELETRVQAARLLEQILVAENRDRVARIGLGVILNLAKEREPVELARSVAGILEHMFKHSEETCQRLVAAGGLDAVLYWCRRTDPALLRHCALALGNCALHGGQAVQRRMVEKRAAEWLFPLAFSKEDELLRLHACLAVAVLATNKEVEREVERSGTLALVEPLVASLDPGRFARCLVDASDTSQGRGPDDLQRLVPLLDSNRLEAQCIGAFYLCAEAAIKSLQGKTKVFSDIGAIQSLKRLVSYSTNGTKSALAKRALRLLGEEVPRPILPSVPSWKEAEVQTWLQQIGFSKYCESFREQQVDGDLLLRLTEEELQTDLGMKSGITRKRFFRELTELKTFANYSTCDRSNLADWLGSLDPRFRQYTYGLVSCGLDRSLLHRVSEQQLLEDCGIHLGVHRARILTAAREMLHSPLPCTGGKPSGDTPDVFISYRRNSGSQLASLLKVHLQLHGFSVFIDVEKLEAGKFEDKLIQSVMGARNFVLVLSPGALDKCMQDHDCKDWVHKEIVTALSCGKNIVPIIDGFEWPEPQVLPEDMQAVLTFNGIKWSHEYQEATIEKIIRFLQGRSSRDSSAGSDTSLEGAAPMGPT
# Mitogen-activated protein kinase 7 (Homo sapiens), sequence (Q13164 whole entry, looked up, the tested form may be a part): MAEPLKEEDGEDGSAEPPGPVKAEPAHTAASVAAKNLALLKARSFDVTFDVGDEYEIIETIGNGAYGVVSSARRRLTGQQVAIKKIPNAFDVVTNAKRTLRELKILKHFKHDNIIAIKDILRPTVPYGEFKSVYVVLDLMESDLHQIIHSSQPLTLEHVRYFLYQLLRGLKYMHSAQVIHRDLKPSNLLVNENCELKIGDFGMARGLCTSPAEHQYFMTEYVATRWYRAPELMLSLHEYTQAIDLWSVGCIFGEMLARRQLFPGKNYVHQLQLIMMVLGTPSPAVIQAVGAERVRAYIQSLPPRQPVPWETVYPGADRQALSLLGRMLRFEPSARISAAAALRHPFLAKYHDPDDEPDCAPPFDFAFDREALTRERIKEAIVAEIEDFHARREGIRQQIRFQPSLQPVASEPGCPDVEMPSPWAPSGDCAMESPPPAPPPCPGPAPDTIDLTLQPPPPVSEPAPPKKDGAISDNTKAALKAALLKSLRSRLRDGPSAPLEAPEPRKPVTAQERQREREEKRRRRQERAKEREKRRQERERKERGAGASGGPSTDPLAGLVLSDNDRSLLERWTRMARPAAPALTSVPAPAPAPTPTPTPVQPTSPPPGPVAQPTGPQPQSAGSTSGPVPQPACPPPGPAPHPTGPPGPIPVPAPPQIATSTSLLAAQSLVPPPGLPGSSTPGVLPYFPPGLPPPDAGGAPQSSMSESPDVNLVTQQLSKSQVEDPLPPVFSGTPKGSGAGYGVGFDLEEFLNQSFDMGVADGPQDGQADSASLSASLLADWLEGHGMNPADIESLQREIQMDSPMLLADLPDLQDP
structure (smiles),measurement,setting,value
C=C(C)[C@H]1Cc2c(ccc3c2O[C@@H]2COc4cc(OC)c(OC)cc4[C@@H]2C3=O)O1,score,[1],3.23
same,cytochrome c release ratio,[2],1.15
same,inhibition of aggregation,[3],33.3%
same,nuclear beta-catenin stimulation,[4]; at 10 µM,92.8% (active)
same,nuclear beta-catenin stimulation,"[4]; stimulation, at 2 µM",43.8%
same,insulin secretion stimulation,[5],-0.1% (inactive)
same,viability decrease,[6],4.4% (inactive)
same,tube area decrease,[7],107% (active)
same,GLP1 secretion stimulation,[8],2.2% (inactive)
same,inhibition of viability,[9],60.6% (active)
same,viability decrease (inhibition),[10],88.3% (active)
same,viability decrease (inhibition),[11],83.4% (active)
same,inhibition,[12],10.4% (inactive)
same,red/green cell ratio (normalised),[13],1.19 (inactive)
same,normalised cell number,[13]; [21],0.27
same,normalised cell number,[13]; [22],0.32
same,activity remaining,[14],92.3% (inactive)
same,fold change,[15]; stronger effect = lower value,1.11 (inactive)
same,fold change,[15]; [23],0.665
same,cell count,[15]; [24],1680
same,cell count,[15]; [25],1510
same,luciferase signal,[16],52 AU (inactive)
same,z-score,[17],-1.29 (inactive)
O=P1(N(CCCl)CCCl)NCCCO1 (centres undefined),score,[1],0.77
same,cytochrome c release ratio,[2],1
same,inhibition of aggregation,[3],69.7%
same,nuclear beta-catenin stimulation,[4]; at 10 µM,1% (inactive)
same,nuclear beta-catenin stimulation,"[4]; stimulation, at 2 µM",0.9%
same,insulin secretion stimulation,[5],-1% (inactive)
same,viability decrease,[6],-1.15% (inactive)
same,tube area decrease,[7],16.1% (inactive)
same,GLP1 secretion stimulation,[8],1.6% (inactive)
same,inhibition of viability,[9],-24.2% (inactive)
same,viability decrease (inhibition),[10],101% (active)
same,viability decrease (inhibition),[11],-8.15% (inactive)
same,inhibition,[12],-5.23% (inactive)
same,red/green cell ratio (normalised),[13],1.26 (inactive)
same,normalised cell number,[13]; [21],1.18
same,normalised cell number,[13]; [22],1.48
same,activity remaining,[14],120% (inactive)
same,z-score,[18]; [26],0.187 (inactive) and -0.193 (inactive)
same,z-score,[18]; [27],-0.0217 and -1.38
same,remaining NAD,[19],10 nM (inactive)
same,luciferase signal,[16],84 AU (inactive)
same,z-score,[17],0.055 (inactive) and 0.19 (inactive) and -0.255 (inactive)
O=[N+]([O-])O[C@H]1CO[C@H]2[C@@H]1OC[C@H]2O[N+](=O)[O-],score,[1],1.7
same,cytochrome c release ratio,[2],0.66
same,inhibition of aggregation,[3],83.1%
same,parasite load remaining,[20],88.7% (inactive) and 89.6% (inactive) and 73.9% (inactive)
same,viability,[20],101% and 72.5% and 103%
same,nuclear beta-catenin stimulation,[4]; at 10 µM,1.4% (inactive)
same,nuclear beta-catenin stimulation,"[4]; stimulation, at 2 µM",0.8%
same,insulin secretion stimulation,[5],0.2% (inactive)
same,viability decrease,[6],-35.2% (inactive)
same,tube area decrease,[7],2.7% (inactive)
same,GLP1 secretion stimulation,[8],-0.1% (inactive)
same,inhibition of viability,[9],-4.45% (inactive)
same,viability decrease (inhibition),[10],10.7% (inactive)
same,viability decrease (inhibition),[11],-9.7% (inactive)
same,inhibition,[12],-5.58% (inactive)
same,red/green cell ratio (normalised),[13],1.14 (inactive)
same,normalised cell number,[13]; [21],1.17
same,normalised cell number,[13]; [22],1.33
same,activity remaining,[14],86.8% (inactive)
same,fold change,[15]; stronger effect = lower value,0.842 (inactive) and 0.816 (inactive)
same,fold change,[15]; [23],1.05 and 0.822
same,cell count,[15]; [24],8050 and 10900
same,cell count,[15]; [25],9560 and 13300
same,z-score,[18]; [26],-0.72 (inactive)
same,z-score,[18]; [27],-0.455
same,remaining NAD,[19],10 nM (inactive)
same,luciferase signal,[16],164 AU (inactive)
CNC(C)(C)Cc1ccccc1,score,[1],1.71
same,cytochrome c release ratio,[2],1.14
same,inhibition of aggregation,[3],68.2%
same,parasite load remaining,[20],104% (inactive) and 157% (inactive) and 55.8% (inactive)
same,viability,[20],104% and 88.4% and 81%
same,nuclear beta-catenin stimulation,[4]; at 10 µM,-2.4% (inactive)
same,nuclear beta-catenin stimulation,"[4]; stimulation, at 2 µM",0.7%
same,insulin secretion stimulation,[5],2.7% (inactive)
same,viability decrease,[6],-16.7% (inactive)
same,tube area decrease,[7],-0.3% (inactive)
same,GLP1 secretion stimulation,[8],1.1% (inactive)
same,inhibition of viability,[9],0.43% (inactive)
same,viability decrease (inhibition),[10],15.4% (inactive)
same,viability decrease (inhibition),[11],-5.3% (inactive)
same,inhibition,[12],-16.6% (inactive)
same,red/green cell ratio (normalised),[13],1.08 (inactive)
same,normalised cell number,[13]; [21],0.92
same,normalised cell number,[13]; [22],1
same,activity remaining,[14],99.6% (inactive)
same,fold change,[15]; stronger effect = lower value,0.876 (inactive) and 0.893 (inactive)
same,fold change,[15]; [23],1.32 and 3.57
same,cell count,[15]; [24],7450 and 10900
same,cell count,[15]; [25],8510 and 12200
same,z-score,[18]; [26],-0.189 (inactive)
same,z-score,[18]; [27],-0.596
same,remaining NAD,[19],10 nM (inactive)
same,luciferase signal,[16],56 AU (inactive)
